Test results as given in the supplement of paper PMC11732987, “Enantioselective OTUD7B fragment discovery through chemoproteomics screening and high-throughput optimisation” (Communications Chemistry, 2025).

Legend:
Test in all cases: log2 ratio of Biotin-Ahx-Ub-VS probe labelling (fragment/DMSO); higher = less target engagement (more negative = stronger competition), active = hit call of the paper (q ≤ 0.05, log2 ratio ≤ -1)
Settings in all cases: compound concentration: 200 uM; treatment time: 3 h
USP19 = biological target: T1, USP19 (UniProt O94966)
T1 sequence (whole entry): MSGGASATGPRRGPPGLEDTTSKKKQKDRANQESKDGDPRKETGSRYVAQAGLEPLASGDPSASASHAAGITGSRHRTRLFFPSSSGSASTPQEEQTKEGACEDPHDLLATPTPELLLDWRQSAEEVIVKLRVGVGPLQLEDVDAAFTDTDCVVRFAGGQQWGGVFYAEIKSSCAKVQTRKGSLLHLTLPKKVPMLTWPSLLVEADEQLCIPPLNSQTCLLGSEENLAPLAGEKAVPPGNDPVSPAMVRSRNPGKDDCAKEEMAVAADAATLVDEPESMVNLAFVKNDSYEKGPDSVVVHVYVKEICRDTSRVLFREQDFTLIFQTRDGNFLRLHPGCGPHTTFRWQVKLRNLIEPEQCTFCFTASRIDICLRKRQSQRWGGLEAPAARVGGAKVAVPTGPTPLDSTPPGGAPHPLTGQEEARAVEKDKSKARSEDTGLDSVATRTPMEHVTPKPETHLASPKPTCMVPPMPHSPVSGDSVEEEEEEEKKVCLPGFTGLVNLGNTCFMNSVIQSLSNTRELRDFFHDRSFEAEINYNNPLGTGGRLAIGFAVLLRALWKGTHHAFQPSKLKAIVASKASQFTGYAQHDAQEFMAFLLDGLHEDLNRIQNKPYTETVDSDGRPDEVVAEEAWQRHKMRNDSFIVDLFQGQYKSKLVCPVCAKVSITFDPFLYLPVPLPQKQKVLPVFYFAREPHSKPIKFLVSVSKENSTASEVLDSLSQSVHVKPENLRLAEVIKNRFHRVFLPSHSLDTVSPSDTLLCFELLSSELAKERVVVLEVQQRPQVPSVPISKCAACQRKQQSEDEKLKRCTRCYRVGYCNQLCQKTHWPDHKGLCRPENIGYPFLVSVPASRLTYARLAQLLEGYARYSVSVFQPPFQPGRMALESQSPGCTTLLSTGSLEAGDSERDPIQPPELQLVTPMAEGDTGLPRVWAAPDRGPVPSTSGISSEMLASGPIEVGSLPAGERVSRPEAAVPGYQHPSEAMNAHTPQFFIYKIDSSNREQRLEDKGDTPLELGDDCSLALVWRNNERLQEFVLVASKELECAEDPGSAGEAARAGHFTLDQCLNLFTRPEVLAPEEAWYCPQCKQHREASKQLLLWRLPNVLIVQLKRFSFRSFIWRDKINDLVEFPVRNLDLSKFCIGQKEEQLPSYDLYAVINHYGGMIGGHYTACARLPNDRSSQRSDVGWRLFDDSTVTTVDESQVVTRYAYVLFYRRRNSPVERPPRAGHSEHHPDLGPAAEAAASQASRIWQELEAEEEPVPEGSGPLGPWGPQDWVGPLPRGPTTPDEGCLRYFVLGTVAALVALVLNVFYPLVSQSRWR
In short: (§1)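 The table lists average log2 ratios of fragment over vehicle, from an unpaired t-test on global-median-normalised Spectronaut label-free quantities. Proteins with ≥2 unique peptides were used. Samples were HEK293T lysate (495 µg) treated in triplicate with fragment at 200 µM or vehicle for 3 h, then with Biotin-Ahx-Ub-VS (0.5 µM final) for 1 h, with labelled DUBs NeutrAvidin-enriched and run by diaPASEF LC-MS/MS.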

USP24 = USP24 (UniProt Q9UPU5)
Sequence of USP24 (Q9UPU5 whole entry): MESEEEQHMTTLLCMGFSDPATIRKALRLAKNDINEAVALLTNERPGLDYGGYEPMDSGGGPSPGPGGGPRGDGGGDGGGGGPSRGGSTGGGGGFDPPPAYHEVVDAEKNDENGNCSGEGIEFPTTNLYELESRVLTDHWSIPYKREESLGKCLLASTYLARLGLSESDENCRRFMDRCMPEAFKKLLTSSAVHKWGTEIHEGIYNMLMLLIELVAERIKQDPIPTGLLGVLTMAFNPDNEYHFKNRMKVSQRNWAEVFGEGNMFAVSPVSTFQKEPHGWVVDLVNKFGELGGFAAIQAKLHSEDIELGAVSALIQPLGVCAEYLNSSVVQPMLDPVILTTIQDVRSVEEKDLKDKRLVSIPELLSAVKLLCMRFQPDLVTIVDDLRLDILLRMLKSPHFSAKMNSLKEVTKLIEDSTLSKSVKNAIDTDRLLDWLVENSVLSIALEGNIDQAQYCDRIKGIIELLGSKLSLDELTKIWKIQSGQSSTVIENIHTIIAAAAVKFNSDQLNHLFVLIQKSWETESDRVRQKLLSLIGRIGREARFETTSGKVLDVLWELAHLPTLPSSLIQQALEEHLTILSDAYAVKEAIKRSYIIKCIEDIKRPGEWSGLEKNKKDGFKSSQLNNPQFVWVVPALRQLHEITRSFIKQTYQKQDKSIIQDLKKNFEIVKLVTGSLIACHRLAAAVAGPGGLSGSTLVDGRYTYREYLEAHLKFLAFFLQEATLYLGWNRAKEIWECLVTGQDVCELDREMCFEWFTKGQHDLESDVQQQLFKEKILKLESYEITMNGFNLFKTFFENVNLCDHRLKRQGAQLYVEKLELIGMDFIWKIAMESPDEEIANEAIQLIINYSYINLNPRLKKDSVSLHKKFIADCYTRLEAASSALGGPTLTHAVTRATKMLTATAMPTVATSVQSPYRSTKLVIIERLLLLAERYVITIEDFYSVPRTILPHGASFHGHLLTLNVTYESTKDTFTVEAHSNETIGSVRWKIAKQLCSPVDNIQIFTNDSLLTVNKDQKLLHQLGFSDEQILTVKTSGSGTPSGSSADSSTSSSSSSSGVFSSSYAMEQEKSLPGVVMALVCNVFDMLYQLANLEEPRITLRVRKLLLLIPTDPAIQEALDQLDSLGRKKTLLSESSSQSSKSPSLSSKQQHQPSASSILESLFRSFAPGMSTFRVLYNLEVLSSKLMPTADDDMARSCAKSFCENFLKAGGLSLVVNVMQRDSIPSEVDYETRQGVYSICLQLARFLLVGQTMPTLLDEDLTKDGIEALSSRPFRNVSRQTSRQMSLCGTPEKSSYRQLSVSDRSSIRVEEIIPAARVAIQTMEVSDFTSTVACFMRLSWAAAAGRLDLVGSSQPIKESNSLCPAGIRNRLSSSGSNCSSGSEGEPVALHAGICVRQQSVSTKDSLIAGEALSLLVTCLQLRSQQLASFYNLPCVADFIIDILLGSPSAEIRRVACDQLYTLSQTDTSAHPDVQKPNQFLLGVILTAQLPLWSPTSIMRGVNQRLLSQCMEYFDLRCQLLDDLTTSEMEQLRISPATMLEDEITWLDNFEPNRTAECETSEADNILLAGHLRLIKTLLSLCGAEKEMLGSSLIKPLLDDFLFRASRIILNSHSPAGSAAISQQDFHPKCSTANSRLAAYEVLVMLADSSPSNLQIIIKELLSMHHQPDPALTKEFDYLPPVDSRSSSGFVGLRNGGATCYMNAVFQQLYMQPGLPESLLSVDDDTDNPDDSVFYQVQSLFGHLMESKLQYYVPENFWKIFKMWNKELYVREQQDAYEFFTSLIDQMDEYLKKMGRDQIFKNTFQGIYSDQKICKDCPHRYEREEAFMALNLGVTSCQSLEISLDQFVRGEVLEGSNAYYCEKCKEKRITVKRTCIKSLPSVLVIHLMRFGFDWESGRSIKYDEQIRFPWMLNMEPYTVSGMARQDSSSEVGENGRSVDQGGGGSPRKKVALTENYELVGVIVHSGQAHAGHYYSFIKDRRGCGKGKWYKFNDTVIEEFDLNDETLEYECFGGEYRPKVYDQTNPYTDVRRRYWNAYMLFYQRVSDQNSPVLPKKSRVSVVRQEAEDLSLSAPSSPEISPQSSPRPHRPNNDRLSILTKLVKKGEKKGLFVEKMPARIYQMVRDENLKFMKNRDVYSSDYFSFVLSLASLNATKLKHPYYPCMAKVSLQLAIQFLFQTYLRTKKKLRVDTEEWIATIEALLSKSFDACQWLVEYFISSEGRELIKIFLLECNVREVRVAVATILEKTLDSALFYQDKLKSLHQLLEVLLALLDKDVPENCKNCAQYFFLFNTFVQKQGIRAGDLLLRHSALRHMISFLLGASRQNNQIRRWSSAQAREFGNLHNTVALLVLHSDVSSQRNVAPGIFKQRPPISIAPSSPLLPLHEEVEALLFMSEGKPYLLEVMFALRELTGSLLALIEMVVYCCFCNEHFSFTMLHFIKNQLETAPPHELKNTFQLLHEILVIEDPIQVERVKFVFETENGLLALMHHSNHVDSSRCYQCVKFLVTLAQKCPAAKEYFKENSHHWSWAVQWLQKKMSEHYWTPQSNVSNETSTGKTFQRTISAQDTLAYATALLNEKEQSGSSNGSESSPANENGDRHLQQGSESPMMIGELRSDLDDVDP
In short: as §1

USP25 = biological target: T2, USP25 (UniProt Q9UHP3)
T2 sequence (whole entry): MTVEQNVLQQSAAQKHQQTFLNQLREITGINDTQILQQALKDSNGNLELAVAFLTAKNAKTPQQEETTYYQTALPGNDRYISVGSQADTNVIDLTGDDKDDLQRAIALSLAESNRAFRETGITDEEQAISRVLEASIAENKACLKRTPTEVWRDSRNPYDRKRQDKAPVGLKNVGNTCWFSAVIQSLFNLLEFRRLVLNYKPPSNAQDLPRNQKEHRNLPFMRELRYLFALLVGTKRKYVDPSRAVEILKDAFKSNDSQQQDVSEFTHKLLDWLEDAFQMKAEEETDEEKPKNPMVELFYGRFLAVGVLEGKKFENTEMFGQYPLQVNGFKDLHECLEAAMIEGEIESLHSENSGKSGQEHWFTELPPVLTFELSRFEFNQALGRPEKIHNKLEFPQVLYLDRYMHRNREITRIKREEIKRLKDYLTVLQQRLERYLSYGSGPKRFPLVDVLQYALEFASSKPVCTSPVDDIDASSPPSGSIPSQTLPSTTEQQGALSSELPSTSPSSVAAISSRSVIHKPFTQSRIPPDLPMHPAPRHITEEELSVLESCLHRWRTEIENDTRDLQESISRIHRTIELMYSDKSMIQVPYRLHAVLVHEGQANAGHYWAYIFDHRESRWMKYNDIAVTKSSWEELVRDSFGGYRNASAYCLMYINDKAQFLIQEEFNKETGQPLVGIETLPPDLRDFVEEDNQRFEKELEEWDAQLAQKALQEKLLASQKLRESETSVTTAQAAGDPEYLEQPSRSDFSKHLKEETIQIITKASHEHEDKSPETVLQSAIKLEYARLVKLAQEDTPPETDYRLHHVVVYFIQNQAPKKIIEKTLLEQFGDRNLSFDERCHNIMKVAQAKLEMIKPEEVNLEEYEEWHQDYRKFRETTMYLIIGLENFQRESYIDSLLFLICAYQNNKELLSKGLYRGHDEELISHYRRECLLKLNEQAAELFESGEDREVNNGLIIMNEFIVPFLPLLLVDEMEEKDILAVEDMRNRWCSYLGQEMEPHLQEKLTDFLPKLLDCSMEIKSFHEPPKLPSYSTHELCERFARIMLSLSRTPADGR
In short: as §1

USP28 = biological target: T3, USP28 (UniProt Q96RU2)
T3 sequence (whole entry): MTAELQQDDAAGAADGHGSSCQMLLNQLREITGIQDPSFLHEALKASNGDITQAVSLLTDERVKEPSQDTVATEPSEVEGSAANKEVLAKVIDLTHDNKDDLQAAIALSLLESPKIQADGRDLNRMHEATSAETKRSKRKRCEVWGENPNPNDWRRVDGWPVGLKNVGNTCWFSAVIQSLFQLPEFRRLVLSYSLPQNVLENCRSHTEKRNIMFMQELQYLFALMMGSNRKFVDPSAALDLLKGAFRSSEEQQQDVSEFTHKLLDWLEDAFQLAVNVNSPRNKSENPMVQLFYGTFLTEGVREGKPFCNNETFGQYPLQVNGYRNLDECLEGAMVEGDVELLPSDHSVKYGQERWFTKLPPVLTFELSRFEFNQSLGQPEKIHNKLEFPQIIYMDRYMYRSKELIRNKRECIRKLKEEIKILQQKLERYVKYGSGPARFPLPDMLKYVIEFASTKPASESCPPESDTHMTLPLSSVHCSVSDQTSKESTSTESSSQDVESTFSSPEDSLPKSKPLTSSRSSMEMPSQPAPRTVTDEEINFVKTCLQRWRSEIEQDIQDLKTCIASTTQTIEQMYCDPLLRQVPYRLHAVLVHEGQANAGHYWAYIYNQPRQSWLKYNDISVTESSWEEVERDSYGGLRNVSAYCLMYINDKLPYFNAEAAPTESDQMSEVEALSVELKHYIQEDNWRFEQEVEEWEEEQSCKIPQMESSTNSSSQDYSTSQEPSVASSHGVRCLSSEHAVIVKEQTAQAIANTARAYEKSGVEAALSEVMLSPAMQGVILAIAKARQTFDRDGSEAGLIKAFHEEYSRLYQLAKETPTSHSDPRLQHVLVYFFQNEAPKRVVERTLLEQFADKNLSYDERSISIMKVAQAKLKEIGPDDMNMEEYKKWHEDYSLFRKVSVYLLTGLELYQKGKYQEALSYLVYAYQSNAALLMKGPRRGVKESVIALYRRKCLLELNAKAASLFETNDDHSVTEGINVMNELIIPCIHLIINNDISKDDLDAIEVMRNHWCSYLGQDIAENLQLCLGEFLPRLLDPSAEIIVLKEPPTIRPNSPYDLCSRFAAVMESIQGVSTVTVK
In short: as §1

Measured: log2 ratio of Biotin-Ahx-Ub-VS probe labelling

O=C(CCl)N1CCC(C(O)c2ccc(F)cc2)CC1 (centres undefined)
inactive: USP19 0.0656 | USP24 -0.164 | USP25 0.058 | USP28 -0.0428
